Assay results as given in PubChem BioAssay (Tox21).
Results filed as inconclusive are left out. Calls of active or inactive are those of the source. Unless noted, calls come from the whole dose curve; as a rule, active = well fitted curve in the direction sought with a large enough effect in the repeat runs; inconclusive = weak or mixed curves; inactive = no such curve, though single readings can be large; an effect the other way counts as inactive or inconclusive.

Assays:
[1] = A CellTox Green Cytotoxicity Assay to monitor cytotoxicity in HEK293 cells - 32 hour (AID 1224881); note: nearly all actives have a fitted effect of over 40% in size
In short: (§1)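 Fluorescence intensity, read at 0, 8, 16, 24, 32 and 40 h of compound treatment, reflected dye binding to DNA of dead HEK293 cells; compounds (23 nL, DMSO) were added 5 h after plating cells with reagent.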

[2] = A CellTox Green Cytotoxicity Assay to monitor cytotoxicity in HepG2 cells - 0 hour (AID 1224882); note: nearly all actives have a fitted effect of over 35% in size
In short: (§2)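 Using 1536-well format, dye-containing HepG2 suspension was seeded, allowed 5 h at 37 C/5% CO2, dosed by pintool with compounds, positive and negative controls, and imaged for fluorescence across 40 h.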

[3] = A CellTox Green Cytotoxicity Assay to monitor cytotoxicity in HepG2 cells - 32 hour (AID 1224883); note: nearly all actives have a fitted effect of over 50% in size
In short: as §2

[4] = A CellTox Green Cytotoxicity Assay to monitor cytotoxicity in HEK293 cells - 8 hour (AID 1224884); note: nearly all actives have a fitted effect of over 35% in size
In short: as §1

[5] = qHTS RealTime-Glo MT Cell Viability Assay in HepG2 cells - 16 hour (AID 1224885); note: nearly all actives have a fitted effect of over 50% in size
In short: (§3)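 Cells + NanoLuc/prosubstrate dispensed (600 cells/well) → 5 h at 37 C/5% CO2 → compounds in DMSO transferred → 40 h incubation at 37 C, luminescence read at 0, 8, 16, 24, 32, 40 h.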

[6] = qHTS RealTime-Glo MT Cell Viability Assay in HEK293 cells - 24 hour (AID 1224886); note: top concentration of the series differs between compounds; nearly all actives have a fitted effect of over 50% in size
In short: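 Tox21 10K qHTS, HEK293, 600 cells/well, RealTime-Glo reagent co-dispensed with cells; 5 h preincubation, compound by pintool, 37 C, luminescence at 0–40 h.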

[7] = qHTS RealTime-Glo MT Cell Viability Assay in HEK293 cells - 8 hour (AID 1224887); note: top concentration of the series differs between compounds; nearly all actives have a fitted effect of over 50% in size
In short: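 Viable HEK293 cells reduce a cell-permeant prosubstrate; the product diffuses out and is consumed by NanoLuc in the medium to give light. Compounds went in after a 5 h incubation and plates were read over the treatment course.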

[8] = A CellTox Green Cytotoxicity Assay to monitor cytotoxicity in HEK293 cells - 16 hour (AID 1224888); note: nearly all actives have a fitted effect of over 35% in size
In short: as §1

[9] = qHTS RealTime-Glo MT Cell Viability Assay in HepG2 cells - 0 hour (AID 1224889); note: nearly all actives have a fitted effect of over 50% in size
In short: as §3

[10] = A CellTox Green Cytotoxicity Assay to monitor cytotoxicity in HepG2 cells - 8 hour (AID 1224890); note: nearly all actives have a fitted effect of over 45% in size
In short: as §2

[11] = qHTS assay to identify small molecule antagonists of the estrogen receptor alpha (ER-alpha) signaling pathway using the BG1 cell line in the presence of 0.1 nM 17-beta-estradiol - cell viability counter screen (AID 1259241); note: nearly all actives have a fitted effect of over 40% in size
In short: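 Cells were plated and left 24 hr, compounds in DMSO were pinned in, 17beta-estradiol was added to 0.1 nM final, and after 22 hr CellTiter-Fluor reagent was added for 30 min before fluorescence was read.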

[12] = qHTS assay to identify small molecule antagonists of the androgen receptor (AR) signaling pathway using the MDA cell line in the presence of 0.5 nM R1881 - cell viability counter screen (AID 1259242); note: nearly all actives have a fitted effect of over 45% in size
In short: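 Viability of MDA-kb2 cells was multiplexed with the luciferase AR readout; after 16 hr with compounds and R1881 at 0.5 nM final, CellTiter-Fluor fluorescence was recorded.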

[13] = biological target: Estrogen receptor (Homo sapiens) (UniProt P03372); assay: qHTS assay to identify small molecule antagonists of the estrogen receptor alpha (ER-alpha) signaling pathway using the BG1 cell line in the presence of 0.1 nM 17-beta-estradiol (AID 1259244); note: nearly all actives have a fitted effect of over 50% in size
In short: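 Estradiol at 0.1 nM (final) stimulates the endogenous ER-alpha of VM7Luc4E2 cells carrying an ERE-driven luciferase; compounds are co-incubated 22 h at 37C and luciferase output quantified by luminescence.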

[14] = qHTS assay to identify small molecule phospholipidosis (PLD) inducers (AID 1259344; active = well fitted curve in the direction sought with a large enough effect; an effect the other way counts as inactive or inconclusive)
In short: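 HepG2 cells on collagen I, attached 4 h at 37 C, were co-treated with compound and LipidTOX Red dye for 24 h at 37 C, then fixed with paraformaldehyde plus Hoechst 33342 and imaged by high-content microscopy for phospholipid accumulation.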

[15] = qHTS assay to identify small molecule HDAC inhibitors (AID 1259364);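 note: wild-type HCT-116 cells with endogenous class I/II HDAC activity; top concentration of the series differs between compounds; nearly all actives have a fitted effect of over 45% in size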
In short: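 Read-out: luminescence of HDAC-Glo I/II reagent, 30 min RT, reflecting class I/II deacetylase activity in whole HCT-116 cells pre-exposed 2 h to DMSO-dissolved compounds.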

[16] = qHTS assay to identify small molecule HDAC inhibitors - cell viability counter screen (AID 1259365)
In short: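 Counter screen in wild-type HCT-116 cells: compounds dissolved in DMSO are pin-transferred onto overnight-plated cells and left 2hr at 37C. ATP-based CellTiter-Glo luminescence then measures viable cells.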

[17] = qHTS assay to identify small molecule agonists of the sonic hedgehog signaling (Shh) pathway - cell viability counter screen (AID 1259366); note: nearly all actives have a fitted effect of over 50% in size
In short: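 Cells are plated at 2,000 per well and left 4hr at 37C, 5% CO2 before compound addition. After 23hr of treatment, CellTiter-Fluor reagent is added for 1hr at 37C and fluorescence is measured.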

[18] = qHTS assay to identify small molecule antagonists of the sonic hedgehog signaling (Shh) pathway - cell viability counter screen (AID 1259367); note: nearly all actives have a fitted effect of over 55% in size
In short: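 NIH/3T3-derived Gli1-Luc reporter cells (2,000 per well) rested 4 hr at 37 C, then received DMSO compounds plus conditioned medium. After 23 hr of treatment, CellTiter-Fluor was added for 1 hr at 37C and fluorescence read.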

[19] = qHTS assay to identify small molecule agonists of the sonic hedgehog signaling (Shh) pathway (AID 1259368; calls by dose curve;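 note: NIH/3T3-derived 3T3Gli1-Luc cells carrying a stable Gli1-driven firefly luciferase reporter; series mostly up to about 92 µM; nearly all actives have a fitted effect of over 15% in size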)
In short: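 A Gli1 transcriptional response element controlled firefly luciferase in 3T3Gli1-Luc cells. Compounds and a positive control were added 4 hr after plating, and cells were incubated a further 24 hr at 37 C before luminescence detection.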

[20] = biological target: Androgen receptor (Homo sapiens) (UniProt P10275); assay: qHTS assay to identify small molecule antagonists of the androgen receptor (AR) signaling pathway using the MDA cell line in the presence of 0.5 nM R1881 (AID 1259243); note: nearly all actives have a fitted effect of over 50% in size
In short: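 Reporter cells cultured without CO2 receive test chemicals, then 0.5 nM R1881 final; after 16 hr at 37C, ONE-Glo is added and light output recorded.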

Measured: Potency

Chain of Estrogen receptor (Homo sapiens) (P03372 whole entry, looked up): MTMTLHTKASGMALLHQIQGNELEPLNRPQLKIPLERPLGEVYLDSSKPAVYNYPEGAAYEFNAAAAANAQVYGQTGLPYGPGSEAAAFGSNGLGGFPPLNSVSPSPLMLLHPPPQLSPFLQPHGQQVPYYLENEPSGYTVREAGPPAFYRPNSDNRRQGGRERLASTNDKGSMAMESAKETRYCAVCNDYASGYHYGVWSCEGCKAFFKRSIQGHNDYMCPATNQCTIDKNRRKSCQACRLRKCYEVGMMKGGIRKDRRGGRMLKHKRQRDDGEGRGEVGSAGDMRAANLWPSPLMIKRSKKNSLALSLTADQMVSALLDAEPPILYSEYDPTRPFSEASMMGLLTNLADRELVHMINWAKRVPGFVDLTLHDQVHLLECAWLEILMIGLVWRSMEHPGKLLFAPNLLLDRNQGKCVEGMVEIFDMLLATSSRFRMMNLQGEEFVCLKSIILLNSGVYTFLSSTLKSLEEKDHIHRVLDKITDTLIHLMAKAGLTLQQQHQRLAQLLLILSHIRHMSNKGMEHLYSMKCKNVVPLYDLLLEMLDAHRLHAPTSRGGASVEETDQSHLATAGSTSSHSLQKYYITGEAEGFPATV
Chain of Androgen receptor (Homo sapiens) (P10275 whole entry, looked up): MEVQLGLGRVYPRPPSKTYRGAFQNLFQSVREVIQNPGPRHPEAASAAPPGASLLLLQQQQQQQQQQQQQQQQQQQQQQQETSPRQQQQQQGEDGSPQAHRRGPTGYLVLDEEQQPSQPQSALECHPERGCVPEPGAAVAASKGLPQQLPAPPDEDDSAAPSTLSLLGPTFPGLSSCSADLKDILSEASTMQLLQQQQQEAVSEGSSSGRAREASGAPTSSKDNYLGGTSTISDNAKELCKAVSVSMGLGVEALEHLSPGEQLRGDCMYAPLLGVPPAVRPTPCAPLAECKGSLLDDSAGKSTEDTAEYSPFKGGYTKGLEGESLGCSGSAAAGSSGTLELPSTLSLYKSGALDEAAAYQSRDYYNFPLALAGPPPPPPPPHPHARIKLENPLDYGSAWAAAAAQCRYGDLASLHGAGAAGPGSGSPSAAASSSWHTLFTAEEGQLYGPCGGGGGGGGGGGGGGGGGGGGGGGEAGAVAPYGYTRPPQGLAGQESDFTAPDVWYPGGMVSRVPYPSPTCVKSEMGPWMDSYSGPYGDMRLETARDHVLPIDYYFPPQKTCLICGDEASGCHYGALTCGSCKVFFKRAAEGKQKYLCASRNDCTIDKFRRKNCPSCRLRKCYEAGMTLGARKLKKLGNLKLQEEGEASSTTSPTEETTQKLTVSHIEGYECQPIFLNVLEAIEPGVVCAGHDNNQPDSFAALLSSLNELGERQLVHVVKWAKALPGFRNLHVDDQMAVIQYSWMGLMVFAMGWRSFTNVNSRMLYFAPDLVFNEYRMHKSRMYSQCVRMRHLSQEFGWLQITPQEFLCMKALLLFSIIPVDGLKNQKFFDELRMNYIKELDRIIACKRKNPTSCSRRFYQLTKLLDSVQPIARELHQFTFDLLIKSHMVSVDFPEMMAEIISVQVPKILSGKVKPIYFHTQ

CC(COc1ccccc1)NN (stereo not drawn)
not listed: [20]
inactive: all other assays above

CCOc1c(N2CCOCC2)cnn(C)c1=O
not listed: [14]
inactive: all other assays above

CC1(C)OC[C@@H](COC(=O)CCc2ccc(OC[C@@H](O)CNCCNC(=O)N3CCOCC3)cc2)O1
not listed: [19]
inactive: all other assays above

CC(C)=CCC/C(C)=C/C#N
not listed: [14] | [20]
inactive: all other assays above

COCCOC[C@H](CC1(C(=O)NC2CCC(C(=O)O)CC2)CCCC1)C(=O)Oc1ccc2c(c1)CCC2 (stereo partly drawn)
not listed: [14] | [17] | [18]
inactive: all other assays above

O=C(O)c1cn(C2CC2)c2cc(N3CCNCC3)c(F)cc2c1=O
not listed: [20]
inactive: all other assays above

CO[Si](C)(OC)c1ccccc1
not listed: [14] | [18] | [20]
inactive: all other assays above
